Each structure is given as a SMILES string. Values without a mark were called inactive. Inconclusive results are not listed. Active and inactive are the calls of the source. Unless noted, the call rests on the fitted dose curve; in most records, active means well fitted curve in the direction sought with a large enough effect in the repeat runs; inconclusive means weak or mixed curves; inactive means no such curve, though single readings can be large; an effect the other way counts as inactive or inconclusive.

Data on 10 molecules can be found in PubChem BioAssay (Tox21).

Experiment [1] in a line: qHTS assay to identify small molecule agonists of the androgen receptor (AR) signaling pathway in the presence of an antagonist - cell viability counter screen (AID 1259379). Further: nearly all actives have a fitted effect of over 25% in size. Further: potency means the concentration at half of the fitted maximal effect.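 On activity change, negative = cytotoxicity: MDA-kb2 human breast cancer cells carrying an MMTV luciferase reporter; series mostly up to about 92 µM.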 In a few lines: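 Cytotoxicity is assessed by CellTiter-Fluor in MDA-kb2 cells carrying an MMTV-driven luciferase reporter. Cells receive 3.0uM nilutamide plus compounds at 15 concentrations and incubate 16 hr at 37C without CO2 before fluorescence reading.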

Experiment [2] in a line: qHTS assay to identify small molecule antagonists of the estrogen receptor beta (ER-beta) signaling pathway - cell viability counter screen (AID 1259382).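 Further: HEK293T cells carrying ER-beta-UAS-bla reporter stimulated with estradiol; series mostly up to about 92 µM; nearly all actives have a fitted effect of over 55% in size.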 The method in brief:
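Cytotoxicity counter screen multiplexed with the beta-lactamase antagonist assay: GripTite HEK293T ER-beta-bla cells were treated 16 hr with test chemicals in the presence of 1nM 17-beta-estradiol, and viability was measured by CellTiter-Glo.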
(In qHTS, concentration-response curves come from the screen itself.)

Experiment [3] is described as follows: qHTS assay to identify small molecule agonists or antagonists of the thyroid stimulating hormone receptor (TSHR) signaling pathway - wild type cell line counter screen (AID 1259384; calls by dose curve). In a few lines: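 Wild-type Hek293 cells, 800/well, 18 h at 37C, then compound with Ro20-1724 for 30 min RT. cAMP by HTRF (cAMP-d2/anti-cAMP cryptate), 1 h RT, fluorescence read. 15 concentrations, triplicates.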

In experiment [4] the target is Thyrotropin receptor (Homo sapiens) (UniProt P16473). Nature of the experiment: qHTS assay to identify small molecule antagonists of the thyroid stimulating hormone receptor (TSHR) signaling pathway (AID 1259385; calls by dose curve; further: nearly all actives have a fitted effect of over 20% in size). The method in brief:
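TSHR-HEK293 cells (800/well) plated 18 h, then compounds with Ro20-1724 and TSH at 1.5 ng/mL final, 30 min at room temperature. cAMP quantified by HTRF (cAMP-d2/anti-cAMP-cryptate, 1 h); 15 concentrations in triplicate.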

The nature of experiment [5]: qHTS assay to identify small molecule agonists of the estrogen receptor alpha (ER-alpha) signaling pathway in the presence of an antagonist - cell viability counter screen (AID 1259386).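 Further: series mostly up to about 92 µM; cells exposed to compounds for 22 h at 37 °C before the viability read; nearly all actives have a fitted effect of over 30% in size.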 In a few lines:
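Cytotoxicity was measured in parallel with the ERE-luciferase agonist screen, in the same wells. The cells were VM7Luc4E2, which endogenously express ER-alpha, and treatment was with compounds plus 10.0nM ICI-182,780 for 22hr.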

Experiment [6] has as its target Progesterone receptor (Homo sapiens) (UniProt P06401). Nature of the experiment: qHTS assay to identify small molecule agonists of the progesterone receptor (PR) signaling pathway (AID 1346784; calls by dose curve; further: nearly all actives have a fitted effect of over 30% in size). In a few lines:
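PR-UAS-bla HEK 293T cells (beta-lactamase reporter under UAS) in 2% charcoal-stripped FBS, dosed with 23 nL compound after 6 hr, incubated 16hr at 37C. LiveBLAzer B/G FRET substrate added, fluorescence read after 2 hours.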

Experiment [7] has the same target. The experiment in a line: qHTS assay to identify small molecule antagonists of the progesterone receptor (PR) signaling pathway (AID 1346795; active means well fitted inhibition curve with a large enough effect in the signal ratio in the repeat runs, not every such curve was filed as active; the % refers to the signal ratio). In a few lines: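 PR-UAS-bla HEK293T cells with beta-lactamase reporter under UAS control, in 2% charcoal-stripped FBS, treated with compounds plus 1 nM promegestone (R5020, final) for 16 hr at 37C. Read-out: FRET beta-lactamase substrate fluorescence after 2 hr at room temperature.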

Experiment [8] can be described thus: qHTS assay to identify small molecule antagonists of the progesterone receptor (PR) signaling pathway - cell viability counter screen (AID 1346798). Further: nearly all actives have a fitted effect of over 50% in size. Further: potency means the concentration at half of the fitted maximal effect. On activity change, negative = cytotoxicity: series mostly up to about 92 µM. In a few lines: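 PR-UAS-bla HEK293T cells, 3,000/well in 2% charcoal-stripped FBS medium, dosed with compounds plus R5020 agonist and incubated 16 h at 37C. Viability then measured in the same wells by CellTiter-Glo luminescence after 30 min at RT.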

A short description of experiment [9]: qHTS assay to identify small molecule agonists of the progesterone receptor (PR) signaling pathway - cell viability counter screen (AID 1346799; calls by dose curve; further: nearly all actives have a fitted effect of over 45% in size; further: potency means the concentration at half of the fitted maximal effect). In a few lines: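 Counter screen in the PR-UAS-bla HEK293T wells (2% charcoal-stripped FBS, 16 h compound exposure at 37 C) after the bla read. CellTiter-Glo added, 30 min at room temperature, luminescence read as cell viability.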

A short description of experiment [10]: qHTS assay to identify small molecule antagonists of the TGF-beta/Smad signaling pathway - cell viability counter screen (AID 1346824). Further: nearly all actives have a fitted effect of over 50% in size. In a few lines:
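SBE-bla HEK 293T cells, incubated overnight, then compound plus 0.25 ng/mL TGF-beta1 (stock added) for 5 hr at 37 C. Viability was read in the same wells by CellTiter-Glo luminescence after 30 min at room temperature.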

A short description of experiment [11]: qHTS assay to identify small molecule agonists of the TGF-beta/Smad signaling pathway - cell viability counter screen (AID 1346829). Further: top concentration of the series differs between compounds; nearly all actives have a fitted effect of over 45% in size. The method in brief:
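Compound-treated SBE-bla HEK 293T cells (5 hr, 37 C) were assessed for viability with CellTiter-Glo in parallel with the reporter read.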

Experiment [12] is described as follows: qHTS assay to identify small molecule agonists of the TGF-beta/Smad signaling pathway (AID 1346859; active means well fitted activation curve with a large enough effect in the signal ratio in the repeat runs, not every such curve was filed as active; the % refers to the signal ratio; further: series mostly up to about 77 µM). In a few lines: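 SBE-bla HEK293T cells plated overnight, then compound exposure for 5 h at 37 C. Beta-lactamase reporter read with LiveBLAzer B/G FRET substrate after 2 h at room temperature, fluorescence at 405 nm excitation, 460/530 nm emission.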
Experiment [13] deals with Thyrotropin-releasing hormone receptor (Homo sapiens) (UniProt P34981). Nature of the experiment: qHTS assay to identify small molecule antagonists of the thyrotropin-releasing hormone receptor (TRHR) signaling pathway (AID 1346877; active means well fitted inhibition curve with a large enough effect in the repeat runs, not every such curve was filed as active; further: series mostly up to about 51 µM). In a few lines:
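Antagonism is measured as suppression of the calcium response to 1 nM TRH in TRHR-HEK293 cells that have been dye-loaded for 2 h at 37 °C after overnight plating. Each compound is tested at 15 concentrations in triplicate.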

Experiment [14] shares this target. Nature of the experiment: qHTS assay to identify small molecule agonists of the thyrotropin-releasing hormone receptor (TRHR) signaling pathway (AID 1346891; calls by dose curve; further: series mostly up to about 58 µM). The method in brief: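 HEK293 cells expressing TRHR plated 18 h at 37 C/5% CO2, calcium dye-loaded 2 h at 37 C, then compound added (agonist mode); kinetic calcium fluorescence read 3 min at 1 s intervals; 15 concentrations in triplicate.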

Experiment [15] is described as follows: Human pregnane X receptor (PXR) small molecule agonists, qHTS cell viability counter screen (AID 1346977). Further: nearly all actives have a fitted effect of over 50% in size. In a few lines: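 PXR-Luc HepG2 cells (2,000/well, 5% charcoal-stripped FBS) preincubated 5 hr, then exposed to compounds 24 hr at 37 C. Viability read in the same wells by CellTiter-Fluor fluorescence, reagent added at 23 hr, 1 hr incubation.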
A short description of experiment [16]: qHTS assay to identify small molecule agonists of the estrogen receptor beta (ER-beta) signaling pathway - cell viability counter screen (AID 1259380). Further: nearly all actives have a fitted effect of over 30% in size. The method in brief: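 Cytotoxicity is measured in parallel with the reporter screen: after 16 hr compound exposure at 37C and a 2 hr LiveBLAzer step, CellTiter-Glo is added to the same ER-beta-UAS-bla HEK293T wells and luminescence read after 30 min.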

The target in experiment [17] is Androgen receptor (Homo sapiens) (UniProt P10275). The experiment in a line: qHTS assay to identify small molecule agonists of the androgen receptor (AR) signaling pathway in the presence of an antagonist (AID 1259381; calls by dose curve; further: nearly all actives have a fitted effect of over 15% in size). In a few lines: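 Agonist-mode confirmation screen: human MDA-kb2 cells stably expressing luciferase under an MMTV promoter bearing AR and GR response elements, co-treated with 3.0uM nilutamide (final). Luminescence measured after 16hr compound incubation.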
Androgen receptor (Homo sapiens), sequence (P10275 whole entry, looked up): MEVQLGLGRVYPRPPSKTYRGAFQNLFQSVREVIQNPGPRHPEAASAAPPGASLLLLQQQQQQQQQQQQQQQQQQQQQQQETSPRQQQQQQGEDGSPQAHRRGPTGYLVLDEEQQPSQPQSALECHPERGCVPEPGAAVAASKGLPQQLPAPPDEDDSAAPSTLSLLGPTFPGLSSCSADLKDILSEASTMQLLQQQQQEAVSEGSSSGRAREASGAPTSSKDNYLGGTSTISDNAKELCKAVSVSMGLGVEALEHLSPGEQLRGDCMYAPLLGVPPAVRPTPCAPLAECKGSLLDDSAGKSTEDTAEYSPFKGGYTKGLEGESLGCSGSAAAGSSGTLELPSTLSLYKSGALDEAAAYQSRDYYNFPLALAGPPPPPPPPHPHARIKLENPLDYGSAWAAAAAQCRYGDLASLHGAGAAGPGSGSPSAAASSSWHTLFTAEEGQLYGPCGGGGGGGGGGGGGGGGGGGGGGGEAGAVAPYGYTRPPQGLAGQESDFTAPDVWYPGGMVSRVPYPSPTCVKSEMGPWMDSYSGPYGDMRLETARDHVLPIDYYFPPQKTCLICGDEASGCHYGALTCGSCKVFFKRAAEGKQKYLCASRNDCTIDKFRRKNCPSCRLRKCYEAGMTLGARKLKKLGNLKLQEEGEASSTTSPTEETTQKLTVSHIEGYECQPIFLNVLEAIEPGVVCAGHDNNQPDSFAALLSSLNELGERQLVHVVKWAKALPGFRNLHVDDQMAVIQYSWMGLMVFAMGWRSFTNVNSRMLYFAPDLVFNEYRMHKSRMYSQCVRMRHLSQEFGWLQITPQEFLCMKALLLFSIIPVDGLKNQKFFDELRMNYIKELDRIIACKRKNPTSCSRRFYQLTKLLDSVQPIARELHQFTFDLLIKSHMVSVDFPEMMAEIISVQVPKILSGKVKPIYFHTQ

In experiment [18] the target is Estrogen receptor (Homo sapiens) (UniProt P03372). The experiment in a line: qHTS assay to identify small molecule agonists of the estrogen receptor alpha (ER-alpha) signaling pathway in the presence of an antagonist (AID 1259383; calls by dose curve; further: top concentration of the series differs between compounds; nearly all actives have a fitted effect of over 15% in size). The method in brief: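 Agonist-mode confirmation in the presence of the ER antagonist ICI-182,780 at 10.0nM final. Breast-derived VM7Luc4E2 reporter cells were exposed to compounds for 22hr, and ERE-driven luciferase was quantified by luminescence.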
Estrogen receptor (Homo sapiens), sequence (P03372 whole entry, looked up): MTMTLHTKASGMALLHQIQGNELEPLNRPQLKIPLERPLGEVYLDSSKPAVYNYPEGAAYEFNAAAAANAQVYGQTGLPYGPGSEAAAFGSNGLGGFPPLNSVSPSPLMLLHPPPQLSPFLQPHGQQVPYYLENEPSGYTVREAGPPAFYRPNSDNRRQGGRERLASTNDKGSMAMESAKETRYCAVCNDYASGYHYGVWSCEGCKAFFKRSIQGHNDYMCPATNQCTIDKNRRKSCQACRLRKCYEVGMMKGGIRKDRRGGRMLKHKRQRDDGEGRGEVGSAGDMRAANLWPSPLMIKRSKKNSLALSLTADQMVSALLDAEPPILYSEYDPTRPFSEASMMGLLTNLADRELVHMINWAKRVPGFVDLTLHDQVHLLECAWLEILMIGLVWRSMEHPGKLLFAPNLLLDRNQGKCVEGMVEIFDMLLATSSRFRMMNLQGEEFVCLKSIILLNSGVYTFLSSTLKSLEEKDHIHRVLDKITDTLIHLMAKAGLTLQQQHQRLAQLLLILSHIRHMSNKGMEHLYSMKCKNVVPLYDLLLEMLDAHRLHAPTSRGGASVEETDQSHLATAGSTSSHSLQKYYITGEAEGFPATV
On the % scale 0 is the no-effect control and ±100 the full control effect.

Progesterone receptor (Homo sapiens), sequence (P06401 whole entry, looked up): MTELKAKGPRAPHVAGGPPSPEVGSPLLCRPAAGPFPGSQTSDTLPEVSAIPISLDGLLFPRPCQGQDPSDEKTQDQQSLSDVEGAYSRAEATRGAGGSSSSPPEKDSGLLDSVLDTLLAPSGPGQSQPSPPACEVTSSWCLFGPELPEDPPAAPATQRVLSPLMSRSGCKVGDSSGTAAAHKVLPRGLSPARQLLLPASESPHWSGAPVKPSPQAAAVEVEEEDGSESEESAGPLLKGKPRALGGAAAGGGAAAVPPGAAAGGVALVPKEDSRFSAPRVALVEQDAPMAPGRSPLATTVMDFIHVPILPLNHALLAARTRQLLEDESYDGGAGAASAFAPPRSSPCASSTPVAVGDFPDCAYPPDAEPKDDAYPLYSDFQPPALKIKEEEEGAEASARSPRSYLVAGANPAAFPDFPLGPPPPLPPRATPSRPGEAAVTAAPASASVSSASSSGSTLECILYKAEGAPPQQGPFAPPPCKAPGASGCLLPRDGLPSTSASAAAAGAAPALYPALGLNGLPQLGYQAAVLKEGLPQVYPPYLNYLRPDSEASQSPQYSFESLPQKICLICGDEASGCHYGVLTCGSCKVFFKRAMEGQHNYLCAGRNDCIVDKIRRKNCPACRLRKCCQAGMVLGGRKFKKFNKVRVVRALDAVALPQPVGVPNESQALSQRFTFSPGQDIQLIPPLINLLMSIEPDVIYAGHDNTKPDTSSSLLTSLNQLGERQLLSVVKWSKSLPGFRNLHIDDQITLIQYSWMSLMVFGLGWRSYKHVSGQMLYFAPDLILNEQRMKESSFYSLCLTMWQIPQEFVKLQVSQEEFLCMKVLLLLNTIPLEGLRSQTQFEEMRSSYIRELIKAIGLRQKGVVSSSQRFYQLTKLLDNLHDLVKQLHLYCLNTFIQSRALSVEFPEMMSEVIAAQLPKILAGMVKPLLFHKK
Thyrotropin-releasing hormone receptor (Homo sapiens), sequence (P34981 whole entry, looked up): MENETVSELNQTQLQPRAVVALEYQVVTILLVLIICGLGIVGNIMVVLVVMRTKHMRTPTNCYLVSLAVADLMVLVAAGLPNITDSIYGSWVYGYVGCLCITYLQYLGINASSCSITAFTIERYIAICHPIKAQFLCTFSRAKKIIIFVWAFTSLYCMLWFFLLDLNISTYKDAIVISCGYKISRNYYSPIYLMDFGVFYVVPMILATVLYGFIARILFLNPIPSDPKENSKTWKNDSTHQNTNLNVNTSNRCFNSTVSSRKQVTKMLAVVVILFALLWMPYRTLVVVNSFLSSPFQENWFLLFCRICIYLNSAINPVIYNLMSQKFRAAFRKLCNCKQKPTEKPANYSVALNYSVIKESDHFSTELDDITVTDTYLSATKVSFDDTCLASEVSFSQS
Thyrotropin receptor (Homo sapiens), sequence (P16473 whole entry, looked up): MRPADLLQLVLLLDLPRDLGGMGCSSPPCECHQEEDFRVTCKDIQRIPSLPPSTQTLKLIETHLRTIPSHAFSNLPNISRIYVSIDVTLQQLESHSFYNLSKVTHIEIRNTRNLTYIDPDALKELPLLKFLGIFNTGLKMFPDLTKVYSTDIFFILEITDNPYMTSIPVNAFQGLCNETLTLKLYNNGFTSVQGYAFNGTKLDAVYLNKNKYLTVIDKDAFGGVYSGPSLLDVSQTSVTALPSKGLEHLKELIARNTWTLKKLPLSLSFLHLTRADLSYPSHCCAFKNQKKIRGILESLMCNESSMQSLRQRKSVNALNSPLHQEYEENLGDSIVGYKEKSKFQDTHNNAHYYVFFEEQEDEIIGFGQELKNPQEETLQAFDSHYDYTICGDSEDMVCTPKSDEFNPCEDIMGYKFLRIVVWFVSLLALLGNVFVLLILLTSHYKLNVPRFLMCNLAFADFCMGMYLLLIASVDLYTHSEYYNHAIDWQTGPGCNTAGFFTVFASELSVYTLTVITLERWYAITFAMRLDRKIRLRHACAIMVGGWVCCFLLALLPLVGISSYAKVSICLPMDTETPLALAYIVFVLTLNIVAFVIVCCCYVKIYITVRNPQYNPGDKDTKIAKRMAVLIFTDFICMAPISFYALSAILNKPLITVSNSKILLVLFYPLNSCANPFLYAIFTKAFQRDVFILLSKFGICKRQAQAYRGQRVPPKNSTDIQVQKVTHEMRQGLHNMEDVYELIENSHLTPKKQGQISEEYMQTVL

For `CC[N+](C)(CC)CCOC(=O)C1c2ccccc2Oc2ccccc21`, the Potency entry in [1], in [5], in experiment [6], in experiment [7], in [8] and in [9] was “inactive” in each case. For the same molecule, the Potency entry in experiment [14] and in experiment [15] was “inactive” each time. Further, the molecule was called inactive in experiment [2], in [3], in experiment [4], in experiment [10], in [11] and in experiment [12]. Further, in experiment [13], the outcome was inactive.
Consider `NC(N)=NCCN1CCCCCCC1`, for which the activity change, negative = cytotoxicity in experiment [1] was -1.24% [at 0.35 µM]; in experiment [2], 9.29% [at 0.349 µM]; in experiment [5] it was 3.85% [at 0.349 µM]; in experiment [8], -0.514% [at 0.348 µM]; in experiment [9], 0.507% [at 0.349 µM]; in [15] it was -0.749% [at 0.349 µM]. Besides, the figures for the activity change, negative = inhibition in [4] and in experiment [7] were -0.745% [at 0.349 µM] and 0.475% [at 0.348 µM], respectively. Also, the values for the activation in experiment [6] and in experiment [12] were -1.69% [at 0.349 µM] and 0.678% [at 0.29 µM], respectively. Moreover, the viability change, negative = cytotoxic in [10] is 2.08% [at 0.29 µM].
`CC[C@H]1OC(=O)[C@H](C)[C@@H](O[C@H]2C[C@@](C)(OC)[C@@H](O)[C@H](C)O2)[C@H](C)[C@@H](O[C@@H]2O[C@H](C)C[C@H](N(C)C)[C@H]2O)[C@](C)(OC)C[C@@H](C)C(=O)[C@H](C)[C@@H](O)[C@]1(C)O`: the Potency entry in experiment [1], in experiment [16], in [5], in experiment [6], in experiment [7] and in experiment [8] was “inactive” throughout. Also, the Potency entry in experiment [9], in experiment [14] and in experiment [15] was “inactive” each time. The molecule was called inactive in experiment [2], in experiment [10], in [11], in experiment [12] and in experiment [13].
In the case of `CNC(=O)Nc1ccc(Cl)c(Cl)c1`, the Potency entry in experiment [1], in experiment [17], in [5], in experiment [6], in experiment [8] and in experiment [9] was “inactive” each time. Further, the Potency entry in experiment [14] and in [15] was “inactive” throughout. Moreover, the molecule was classed as inactive in experiment [2], in experiment [18], in [3], in experiment [4], in experiment [10] and in [11]. Also, the molecule was classed as inactive in [12] and in experiment [13].
As for `COc1cc(C)nc(-n2nc(C)cc2OC)n1`, the Potency entry in experiment [1], in [16], in experiment [5] and in experiment [15] was “inactive” throughout. The outcome in [2], in experiment [3], in experiment [4], in experiment [10], in [11] and in experiment [12] was inactive. The Potency is 11.9 µM (active) in [8] and 8.41 µM (active) in experiment [9].
`CC1=NN(c2cccc(S(=O)(=O)O)c2)C(=O)C1`: the Potency entry in [1], in experiment [17], in [5], in experiment [6], in experiment [7] and in experiment [14] was “inactive” in each case. For the same molecule, the Potency entry in [15] was “inactive”. The result in experiment [2], in [18], in experiment [3], in experiment [4], in experiment [10] and in experiment [11] was inactive. The molecule was called inactive in experiment [12] and in experiment [13].
As to `CC(C)C[C@@H](N)C(=O)O`, the activity change, negative = cytotoxicity was 0.366% [at 19 µM] in [1]; 2.37% [at 19 µM] in experiment [16]; 1.92% [at 19 µM] in experiment [2]; -9.21% [at 18.9 µM] in experiment [8]; -1.58% [at 19 µM] in [9]; 15.2% [at 15.8 µM] in experiment [11]. For the same molecule, the activity change, negative = cytotoxicity in experiment [15] was 28.2% [at 19 µM]. Besides, in experiment [3], the cAMP activity change was 1.68% [at 18.9 µM]. For the same molecule, the results for the activity change, negative = inhibition in experiment [4] and in experiment [7] were 2.7% [at 19 µM] and 12.3% [at 18.9 µM], respectively. Moreover, the activation in experiment [6] was -1.5% [at 19 µM]; in [12], 0.277% [at 15.8 µM]; in experiment [14], -0.187% [at 11.8 µM]. In addition, the viability change, negative = cytotoxic in [10] was -3.28% [at 15.8 µM]. Also, in experiment [13], the activity, negative = inhibition was -3.99% [at 10.5 µM].
With `COc1cc2c(cc1OC)-c1cc3ccc(OC)c(OC)c3c[n+]1CC2`, in experiment [1], the Potency is 49 µM (active). Also, the Potency entry in [16], in [6], in experiment [7], in experiment [9] and in experiment [14] was “inactive” each time. Also, the call in [2], in experiment [10], in experiment [11] and in [13] was inactive.
As for `C[N+]12CCC(CC1)C(OC(=O)C(O)(c1ccccc1)c1ccccc1)C2` (configuration not stated), the Potency entry in experiment [16], in experiment [6], in experiment [7], in [9], in [14] and in experiment [15] was “inactive” in each case. For the same molecule, the molecule was classed as inactive in experiment [2], in [3], in experiment [4], in experiment [10], in experiment [11] and in [12]. Moreover, the result in experiment [13] was inactive.
For `CCCCCCCCCCCCCCC(=O)O`, the Potency result in [1], in experiment [5], in experiment [9], in experiment [14] and in experiment [15] was “inactive” each time. The call in [2], in [18], in experiment [4], in experiment [11], in experiment [12] and in experiment [13] was inactive.
